PMC5540273 (PLoS ONE, 2017)

Legend:
JNK1 = test system: T1, JNK1
T1 construct: gene MAPK8

JNK2 = test system: T2, JNK2
T2 construct: gene MAPK9

JNK3 = test system: T3, JNK3
T3 construct: gene MAPK10

[1] = test system: JAK3(JH1domain-catalytic)
[2] = test system: JAK2(JH1domain-catalytic)
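Also: kd values determined as follow-up on hits from a single-replicate KINOMEscan panel screen.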

## COC(=O)c1c(-c2ccccc2)c2cc(Br)ccc2c(=O)n1Cc1ccc(S(C)(=O)=O)cc1
JNK1
  Kd: 480 nM
JNK2
  Kd: 350 nM
JNK3
  Kd: 73 nM

## CCC(=O)c1c(-c2ccccc2)c2cc(Cl)ccc2c(=O)n1Cc1cc(C(=O)NC2CC2)n(C)n1
JNK1
  Kd: 20 nM
JNK2
  Kd: 10 nM
JNK3
  Kd: 3.8 nM

## COc1cccc(C2=C(Nc3cccc(C(=O)O)c3)C(=O)NC2=O)c1 [SB-390770]
[1]
  Kd: 480 nM

## CCC(=O)c1c(-c2ccccc2)c2cc(Cl)ccc2c(=O)n1Cc1cc(S(C)(=O)=O)n(CC(N)=O)n1
JNK1
  Kd: 160 nM
JNK2
  Kd: 120 nM
JNK3
  Kd: 60 nM

## Cl.NS(=O)(=O)c1cccc(Nc2cc(-c3ccc(F)cc3)n[nH]2)c1 [GW824645]
KIT
  Kd: 16 nM

## Cc1nc(N(C)[C@H]2CN(C(=O)CC#N)CC[C@H]2C)c2cc[nH]c2n1
[1]
  Kd: 140 nM

## Nc1n[nH]c2ncc(-c3ccccc3)cc12 [SB-517081]
KIT
  Kd: 92 nM

## CN(C)c1cc(-c2ccc3c(N)n[nH]c3c2)nc(N)n1 [GSK2219329]
KIT-autoinhibited
  Kd: > 10000 nM

## CCC(=O)c1c(-c2ccccc2)c2cc(Cl)ccc2c(=O)n1Cc1cc(S(C)(=O)=O)n(CC(F)F)n1
JNK1
  Kd: 37 nM
JNK2
  Kd: 33 nM
JNK3
  Kd: 9.2 nM

## COc1ccc(-n2cnc3c(N)ncnc32)cc1 [SKF-97236]
KIT
  Kd: 200 nM

## CCC(=O)c1c(-c2ccccc2)c2cc(Cl)ccc2c(=O)n1Cc1ccc(C(=O)O)cc1
JNK1
  Kd: 66 nM
JNK2
  Kd: 77 nM
JNK3
  Kd: 12 nM

## CC(C)(C)c1ccc(C(=O)Nc2cn3cc(-c4ccccc4)ccc3n2)cc1
KIT
  Kd: > 10000 nM

## COc1cc(Nc2ccnc3ccc(C(F)(F)F)cc23)cc(OC)c1OC [GW577382]
[1]
  Kd: > 10000 nM

## O=C(NCCNc1ccnc(Nc2ccc(F)cc2)n1)Nc1ccc2c(c1)OCO2 [GSK1379882]
[2]
  Kd: 2000 nM

## CCc1nc(-c2cccc(C)c2)c(-c2ccncc2)s1
JNK3
  Kd: 81 nM

## CCC(=O)c1c(-c2ccccc2)c2cc(Cl)ccc2c(=O)n1Cc1cc(S(C)(=O)=O)n(CCC(C)(C)O)n1
JNK1
  Kd: 19 nM
JNK2
  Kd: 15 nM
JNK3
  Kd: 4.6 nM

## COc1cc(Nc2nccc(N3CCC(NC(=O)C(C)c4ccc(Cl)cc4)C3)n2)cc(OC)c1OC (stereo not shown) [GSK1379757]
[2]
  Kd: 140 nM

## COC(=O)c1c(-c2ccccc2)c2cc(Br)ccc2c(=O)n1Cc1ccc(NC(=O)CCC(=O)O)cc1
JNK1
  Kd: 58 nM
JNK2
  Kd: 66 nM
JNK3
  Kd: 13 nM

## CCCNC(=O)Nc1ccc(Oc2ncnc3ccn(C)c23)cc1
KIT
  Kd: 67 nM

## COc1ccc(Nc2nccc(N3CCC(NS(=O)(=O)c4ccc(NC(C)=O)cc4)C3)n2)cc1 (stereo not shown) [GSK1379729]
[2]
  Kd: 38 nM
